Among all 5,500 compounds or so, about 2,000 (36%) were called active. Not shown: some 18% with an inconclusive outcome. Rule as the data show it: active = normalized growth mostly below about 0.91 (no sharp cut-off); inconclusive = no clear call, values can overlap the other calls; inactive = mostly above about 0.92. Some of the results follow.
Assay: chemical genetic growth profiling, strain panel (AID 1159580);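 also: tested at 20 µM; growth read once vehicle control cultures reached saturation at 30 °C; 1 = growth at the plate median or of vehicle wells; lower values mean less growth of the strain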
Details: growth OD
[1] = S. cerevisiae deletion strains, locus YDL101C, strain DUN1, hits give low values
[2] = S. cerevisiae deletion strains, locus YHR030C, strain SLT2, hits give low values
[3] = S. cerevisiae deletion strains, locus YAL013W, strain DEP1, hits give low values
[4] = S. cerevisiae deletion strains, locus YDR150W, strain NUM1, hits give low values
[5] = S. cerevisiae deletion strains, locus YGR229C, strain SMI1, hits give low values
[6] = S. cerevisiae deletion strains, locus YJR075W, strain HOC1, hits give low values
[7] = S. cerevisiae deletion strains, locus YMR307W, strain GAS1, hits give low values
[8] = S. cerevisiae deletion strains, locus YNL322C, strain KRE1, hits give low values
[9] = S. cerevisiae deletion strains, locus YPL055C, strain LGE1, hits give low values
[10] = S. cerevisiae deletion strains, locus YBR229C, strain ROT2, hits give low values
[11] = S. cerevisiae deletion strains, locus YCL061C, strain MRC1, hits give low values
[12] = S. cerevisiae deletion strains, locus YDL134C, strain PPH21, hits give low values
[13] = S. cerevisiae deletion strains, locus YEL061C, strain CIN8, hits give low values
[14] = S. cerevisiae deletion strains, locus YGR078C, strain PAC10, hits give low values
[15] = S. cerevisiae deletion strains, locus YHR087W, strain rtc3, hits give low values
[16] = S. cerevisiae deletion strains, locus YJL187C, strain SWE1, hits give low values
[17] = S. cerevisiae deletion strains, locus YJR043C, strain POL32, hits give low values
[18] = S. cerevisiae deletion strains, locus YLR039C, strain RIC1, hits give low values
[19] = S. cerevisiae deletion strains, locus YLR058C, strain SHM2 (second series), hits give low values
[20] = S. cerevisiae deletion strains, locus YLR085C, strain ARP6, hits give low values
[21] = S. cerevisiae deletion strains, locus YLR262C, strain YPT6, hits give low values
[22] = S. cerevisiae deletion strains, locus YML094W, strain GIM5, hits give low values
[23] = S. cerevisiae deletion strains, locus YMR219W, strain ESC1, hits give low values
[24] = S. cerevisiae deletion strains, locus YNL153C, strain GIM3, hits give low values
[25] = S. cerevisiae deletion strains, locus YNL298W, strain CLA4 (second series), hits give low values
[26] = S. cerevisiae deletion strains, locus YNR030W, strain Alg12, hits give low values
[27] = S. cerevisiae deletion strains, locus YPL241C, strain CIN2, hits give low values
[28] = S. cerevisiae deletion strains, locus YPR135W, strain CTF4, hits give low values

Measured: normalized growth

COCCOc1ccccc1NC(=S)SCCSC(=S)Nc1ccccc1OCCOC
inactive: S. cerevisiae deletion strains, locus YAR019C, strain CDC15, hits give low values 0.988 | S. cerevisiae deletion strains, locus YBL105C, strain PKC1, hits give low values 0.978 | S. cerevisiae deletion strains, locus YBR135W, strain CKS1, hits give low values 0.978 | S. cerevisiae deletion strains, locus YBR136W, strain MEC1, hits give low values 0.977 | S. cerevisiae deletion strains, locus YBR160W, strain CDC28, hits give low values 0.979 | S. cerevisiae deletion strains, locus YDL017W, strain CDC7, hits give low values 0.98 | S. cerevisiae deletion strains, locus YDL028C, strain MPS1, hits give low values 0.98 | [1] 0.973 | S. cerevisiae deletion strains, locus YDL108W, strain KIN28, hits give low values 0.97 | S. cerevisiae deletion strains, locus YDL132W, strain cdc53, hits give low values 0.976 | S. cerevisiae deletion strains, locus YDL214C, strain PRR2, hits give low values 0.911 | S. cerevisiae deletion strains, locus YDR052C, strain DBF4, hits give low values 0.981 | S. cerevisiae deletion strains, locus YDR054C, strain cdc34, hits give low values 0.976 | S. cerevisiae deletion strains, locus YDR226W, strain ADK1, hits give low values 0.969 | S. cerevisiae deletion strains, locus YDR477W, strain SNF1, hits give low values 0.955 | S. cerevisiae deletion strains, locus YER123W, strain YCK3, hits give low values 0.883 | S. cerevisiae deletion strains, locus YER133W, strain GLC7, hits give low values 0.938 | S. cerevisiae deletion strains, locus YFL009W, strain cdc4, hits give low values 0.976 | S. cerevisiae deletion strains, locus YFL029C, strain CAK1, hits give low values 0.981 | S. cerevisiae deletion strains, locus YFR003C, strain YPI1, hits give low values 0.977 | S. cerevisiae deletion strains, locus YFR019W, strain FAB1, hits give low values 0.945 | S. cerevisiae deletion strains, locus YFR028C, strain CDC14, hits give low values 0.988 | S. cerevisiae deletion strains, locus YGR040W, strain KSS1, hits give low values 0.938 | S. cerevisiae deletion strains, locus YGR052W, strain FMP48, hits give low values 1 | S. cerevisiae deletion strains, locus YGR092W, strain DBF2, hits give low values 0.933 | [2] 1.15 | S. cerevisiae deletion strains, locus YHR079C, strain IRE1, hits give low values 1.03 | S. cerevisiae deletion strains, locus YHR082C, strain KSP1, hits give low values 1.01 | S. cerevisiae deletion strains, locus YHR205W, strain SCH9, hits give low values 0.936 | S. cerevisiae deletion strains, locus YIL147C, strain SLN1, hits give low values 0.97 | S. cerevisiae deletion strains, locus YJL095W, strain BCK1, hits give low values 1.03 | S. cerevisiae deletion strains, locus YJL128C, strain PBS2, hits give low values 0.941 | S. cerevisiae deletion strains, locus YJL157C, strain FAR1, hits give low values 0.924 | S. cerevisiae deletion strains, locus YJR016C, strain ILV3, hits give low values 0.987 | S. cerevisiae deletion strains, locus YJR066W, strain TOR1 (second series), hits give low values 0.899 | S. cerevisiae deletion strains, locus YJR066W, strain TOR1, hits give low values 1.03 | S. cerevisiae deletion strains, locus YKL048C, strain ELM1, hits give low values 0.944 | S. cerevisiae deletion strains, locus YKL067W, strain YNK1, hits give low values 0.937 | S. cerevisiae deletion strains, locus YKL101W, strain HSL1, hits give low values 0.931 | S. cerevisiae deletion strains, locus YKL193C, strain SDS22, hits give low values 0.985 | S. cerevisiae deletion strains, locus YKL203C, strain TOR2, hits give low values 1.02 | S. cerevisiae deletion strains, locus YLR113W, strain HOG1, hits give low values 0.931 | S. cerevisiae deletion strains, locus YLR133W, strain CKI1, hits give low values 0.947 | S. cerevisiae deletion strains, locus YLR403W, strain SFP1, hits give low values 0.944 | S. cerevisiae deletion strains, locus YML070W, strain DAK1, hits give low values 0.902 | S. cerevisiae deletion strains, locus YMR001C, strain CDC5, hits give low values 0.981 | S. cerevisiae deletion strains, locus YMR205C, strain PFK2 (second series), hits give low values 0.939 | S. cerevisiae deletion strains, locus YMR277W, strain FCP1, hits give low values 0.984 | S. cerevisiae deletion strains, locus YNL006W, strain LST8, hits give low values 0.983 | S. cerevisiae deletion strains, locus YNL020C, strain ARK1, hits give low values 0.931 | S. cerevisiae deletion strains, locus YNL161W, strain CBK1, hits give low values 0.984 | S. cerevisiae deletion strains, locus YNL183C, strain NPR1, hits give low values 1.01 | S. cerevisiae deletion strains, locus YNL207W, strain RIO2, hits give low values 0.993 | S. cerevisiae deletion strains, locus YNL222W, strain SSU72, hits give low values 0.972 | S. cerevisiae deletion strains, locus YNL307C, strain MCK1 (second series), hits give low values 0.946 | S. cerevisiae deletion strains, locus YOL078W, strain AVO1, hits give low values 0.98 | S. cerevisiae deletion strains, locus YOL136C, strain PFK27, hits give low values 0.918 | S. cerevisiae deletion strains, locus YOR061W, strain CKA2, hits give low values 0.92 | S. cerevisiae deletion strains, locus YOR119C, strain RIO1, hits give low values 0.991 | S. cerevisiae deletion strains, locus YOR231W, strain MKK1, hits give low values 1 | S. cerevisiae deletion strains, locus YOR329C, strain SCD5, hits give low values 0.981 | S. cerevisiae deletion strains, locus YPL031C, strain PHO85, hits give low values 0.949 | S. cerevisiae deletion strains, locus YPL153C, strain RAD53, hits give low values 0.928 | S. cerevisiae deletion strains, locus YPL204W, strain HRR25, hits give low values 0.945 | S. cerevisiae deletion strains, locus YPL209C, strain IPL1, hits give low values 0.978 | S. cerevisiae deletion strains, locus YPL256C, strain CLN2, hits give low values 0.991 | S. cerevisiae deletion strains, locus YPR025C, strain CCL1, hits give low values 0.982 | S. cerevisiae deletion strains, locus YPR106W, strain ISR1, hits give low values 0.98 | S. cerevisiae deletion strains, locus YPR111W, strain DBF20, hits give low values 0.977 | S. cerevisiae deletion strains, strain NNK1, hits give low values 0.981 | S. cerevisiae deletion strains, strain TSCII, hits give low values 0.99

CCOC(=O)Nc1ccc(NCc2ccc(F)cc2)nc1N
inactive: [3] 1.02 | S. cerevisiae deletion strains, locus YAL040C, strain CLN3, hits give low values 1.01 | S. cerevisiae deletion strains, locus YCL061C, strain MRC1 (second series), hits give low values 1 | [4] 0.991 | S. cerevisiae deletion strains, locus YDR363W, strain ESC2, hits give low values 1.02 | S. cerevisiae deletion strains, locus YER002W, strain NOP16, hits give low values 1 | [5] 1.07 | [6] 1.01 | [7] 0.994 | S. cerevisiae deletion strains, locus YNL128W, strain TEP1, hits give low values 0.993 | S. cerevisiae deletion strains, locus YNL175C, strain NOP13, hits give low values 1.01 | S. cerevisiae deletion strains, locus YNL197C, strain WHI3, hits give low values 1.01 | S. cerevisiae deletion strains, locus YNL224C, strain SQS1, hits give low values 1.04 | [8] 1.01 | S. cerevisiae deletion strains, locus YOR083W, strain WHI5 (second series), hits give low values 1.03 | [9] 1.02

CCOC(=O)c1c(C)csc1N
inactive: [3] 0.99 | [10] 0.999 | [11] 0.996 | [1] 0.998 | [12] 1.01 | [4] 1.01 | [13] 0.987 | [14] 0.983 | [2] 0.98 | [15] 1.01 | [16] 1 | [17] 1.01 | [6] 0.997 | [18] 1 | [19] 1.01 | [20] 0.983 | [21] 1.02 | [22] 0.984 | [23] 1.01 | S. cerevisiae deletion strains, locus YMR263W, strain SAP30, hits give low values 1.02 | [7] 0.9 | [24] 1 | [25] 0.967 | [8] 0.993 | [26] 0.984 | [9] 1.03 | [27] 0.972 | [28] 1.02

CCOC(=O)c1c(-c2ccc(F)cc2)csc1N
active: [3] 0.879 | [10] 0.905 | [11] 0.889 | [12] 0.887 | [13] 0.746 | [5] 0.928 | [2] 0.175 | [15] 0.858 | [16] 0.903 | [6] 0.86 | [18] 0.437 | [19] 0.897 | [20] 0.508 | [21] 0.438 | [22] 0.798 | [23] 0.93 | [25] 0.782 | [26] 0.842 | S. cerevisiae deletion strains, locus YOL006C, strain TOP1, hits give low values 0.479 | [9] 0.754 | [27] 0.807 | [28] 0.435 | S. cerevisiae strains, strain wild type, hits give low values 0.82
inactive: [1] 0.986 | [4] 0.986 | [14] 0.93 | [17] 0.957 | [24] 0.941 | [8] 0.95
